Source: PubChem
TMEM16A inh = mouse TMEM16A channel inhibition, primary screen. HEK293 TMEM16A/YFP iodide influx fluorescence, ionomycin. normalized B-score (activity score, 25-100; higher = stronger inhibition) at 10 µM. 1.2% of 310,000 active;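 active means ratio plate-corrected score three or more library SD toward inhibition, starting fluorescence score within five deviations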;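 further: score derived from kinetic fluorescence span divided by baseline fluorescence per well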
PKA-R2B act = activates the human PKA-R2B holoenzyme complex | P22694+P31323 | PKA-R2B holoenzyme dissociation, Cy5-IP20 fluorescence polarization; R2B truncated from residue 108, S112A mutant; 0% DMSO only, 100% 113 µM cGMP | 0.079% of 340,000 active | activation, % at 11.4 µM;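 active means activation above a cutoff set at the mean over all compounds plus 3 SD, cut at about 18% in these data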;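 further: higher means more holoenzyme dissociation and a rise in polarization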
CHT inh = human CHT choline transport inhibition; Q9GZV3; CHT-expressing cells, membrane potential dye, choline response; active compounds read low; B-score at 10 µM; 0.86% of 310,000 active; AID 488975;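 active means B-score over 3 SD under the library average, and starting fluorescence ratio not unusually high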;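 further: choline stimulus applied at its EC90 after an EC20 pre-addition; B-score computed on integrated fluorescence ratio after choline addition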
Target sequence (Q9GZV3 whole entry, looked up): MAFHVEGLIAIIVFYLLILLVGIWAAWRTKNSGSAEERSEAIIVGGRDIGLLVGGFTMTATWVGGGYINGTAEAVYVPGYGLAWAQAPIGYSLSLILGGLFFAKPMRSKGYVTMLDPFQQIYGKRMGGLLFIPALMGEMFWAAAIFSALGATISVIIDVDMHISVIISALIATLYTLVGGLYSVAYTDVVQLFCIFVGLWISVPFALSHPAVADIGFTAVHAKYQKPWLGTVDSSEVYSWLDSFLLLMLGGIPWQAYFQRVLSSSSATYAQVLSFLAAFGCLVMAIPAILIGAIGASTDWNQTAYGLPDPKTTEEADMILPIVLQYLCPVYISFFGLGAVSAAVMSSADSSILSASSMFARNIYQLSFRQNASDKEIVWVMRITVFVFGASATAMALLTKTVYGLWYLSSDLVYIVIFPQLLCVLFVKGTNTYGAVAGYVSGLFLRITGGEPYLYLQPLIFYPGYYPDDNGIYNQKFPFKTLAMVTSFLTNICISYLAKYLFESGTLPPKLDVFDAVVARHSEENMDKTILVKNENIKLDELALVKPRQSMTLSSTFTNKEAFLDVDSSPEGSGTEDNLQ
CHT allo act = human CHT allosteric activation | CHT-expressing cells, membrane potential dye, choline EC20; active compounds read high; LV-AA mutant CHT in HEK293 cells | B-score at 10 µM | 0.49% of 310,000 active;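 active means initial fluorescence not abnormally high and integrated response B-score, plate-corrected, over 3 SD above library mean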
TMEM16A act = mouse TMEM16A channel activation, primary screen. Q8BHY3. HEK293 TMEM16A/YFP-H148Q/I152L, iodide quench fluorescence; active compounds read low. B-score at 10 µM. 0.3% of 340,000 active. AID 623877;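 active means fluorescence-ratio B-score plate-corrected deviation score at least 3 library SD below zero, with starting fluorescence score within 5 deviations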;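 further: channel opened by trigger with iodide after compound preincubation; score built on the fluorescence ratio of max minus min over baseline; more negative score means more quench and so TMEM16A activation or potentiation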
PKA-R1A activ = PKA-R1A complex activation; PKA-R1A dissociation, Cy5-IP20 fluorescence polarization; scaled: DMSO 0%, 113 µM cGMP 100%; activation, % at 11.4 µM; 0.083% of 340,000 active;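 active means percent activation above the mean of all tested compounds plus 3 SD, cut at about 19% in these data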;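 further: higher means more PKAc released from R1A so a rise in polarization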
CHT activ conf = confirmation of human choline transporter (CHT) activators. shares compounds with CHT allo act. CHT-expressing cells, membrane potential dye fluorescence (FDSS); % of choline EC20–EC90 response window; HEK293 expressing CHT LV-AA mutant; choline added at its EC20. activation, % at 10 µM. 91% of 2,500 active. AID 504833;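 active means primary screen active, with duplicate mean activation above negative control mean plus 3 SD, cut at about 11% in these data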
HEK293 MP dye = activity in parental HEK293 cells lacking CHT; shares compounds with CHT allo act; membrane potential dye fluorescence (FDSS); measured after EC20 choline addition; ratio readout change at 10 µM, hits read low; 62% of 2,500 active; AID 623908;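 active means duplicate-averaged ratio beyond 3 SD from buffer wells, up or down, though filed actives are nearly all decreases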
Active calls of the source: *; i = inactive; · = no result shown; ! = not active in a repeat. Sampled rows, rich in hits. Any-hit rate of the full collection: about 2.5%.

SMILES	TMEM16A inh	PKA-R2B act	CHT inh	CHT allo act	TMEM16A act	PKA-R1A activ	CHT activ conf	HEK293 MP dye
COc1ccc(C(N)c2nccc3cc(OC)c(OC)cc23)cc1OC (configuration not stated)	i	12.3	i	7.3*	i	-5.7	53.0*	-41.1*
Nc1ccc2cccc(O)c2c1	·	-1.2	·	·	i	1.0	·	·
Cc1ccn2cc(-c3ccc(O)c(O)c3)nc2c1	i	0.9	i	i	i	-5.0	36.3*	-39.6*
OCCCNc1ncnc2sc3c(c12)CCN(Cc1ccccc1)C3	i	-4.5	i	6.24*	i	1.2	48.7*	-52.6*
Cc1ccc(-c2c[n+](Cc3ccc(Cl)cc3)c3n2CCC3)cc1	i	-1.2	i	i	i	10.4	·	·
CCOC(=O)c1cn(CC)c2ccc(Br)cc2c1=O	i	1.9	i	i	i	-8.7	43.9*	-35.9*
COc1ccc(-n2nc(C(=O)NCC(=O)NCCCN3CC(C)CC(C)C3)c3ccccc3c2=O)cc1 (configuration not stated)	i	-5.5	i	i	i	-1.9	·	·
Cc1ccccc1OCC(O)CNC1CCC(NCC(O)COc2ccccc2C)CC1 (configuration not stated)	i	-3.1	i	i	i	-8.1	21.3*	i
Cn1c(-c2cccs2)[n+](C)c2ccccc21	i	-3.2	i	9.79*	i	-11.2	61.8*	-56*
Cc1cc(OC(C)C(=O)NCCCN2CCOCC2)c2c(C)c(C)c(=O)oc2c1 (configuration not stated)	i	-0.1	i	6.37*	i	-7.9	62.4*	-48*
COc1cnc(-c2ccccn2)nc1NC(C)C	i	7.1	i	7.81*	i	2.1	26.8*	-58.5*
O=C(NCCc1ccccc1)c1ccc(NC(=O)C2CCC2)cc1	·	-5.7	·	·	·	-7.4	·	·
O=C(/C=C/c1ccc(O)c(O)c1)OC(Cc1ccc(O)c(O)c1)C(=O)O (configuration not stated)	i	4.8	i	i	i	-5.1	·	·
O=C(CN1CCN(C(=O)C2CC2)CC1)Nc1cc(C(F)(F)F)cc(C(F)(F)F)c1	·	-2.9	·	·	i	2.9	·	·
COc1ccc(-n2c(-c3ccc(Cl)cc3)c[n+]3c2CCc2ccccc2-3)cc1	i	-3.5	i	8.21*	i	-7.4	86.0*	-29.1*
COc1ccc2sc(C)[n+](C)c2c1	i	-9.6	i	11.3*	i	-5.6	38.6*	-30.3*
COc1ccc(CNC(=O)CN(C(=O)CCC(=O)Nc2nccs2)c2ccc3c(c2)OCO3)cc1	i	-4.3	i	i	i	-5.4	·	·
Cc1cc(Nc2ccccc2O)c2ccccc2n1	i	·	i	6.66*	i	·	39.1*	-37.4*
CCCCCCCCCCOC(=O)Cn1c(COc2ccc(OC)cc2)[n+](C)c2ccccc21	25*!	0.7	i	13.4*	i	-6.9	27.8*	-42.1*
O=C1c2cc([N+](=O)[O-])ccc2-c2ncccc21	i	1.9	i	6.97*	i	-4.2	62.8*	-40.8*
Cc1cc(Oc2ccc(C)c(Cl)c2)nc(SCC(=O)c2ccccc2)n1	i	3.5	i	7.17*	i	-7.2	56.4*	i
CC(C)(C)C(=O)N1CCN(c2ncccc2C(F)(F)F)CC1	i	10.6	i	i	i	-11.7	·	·
CCCCCCCCCCOC(=O)Cn1c(COc2ccccc2C)[n+](C)c2ccccc21	100*	3.9	i	13.8*	-4.67*	-4.4	5.4	-45.9*
COc1cc2c(cc1OC)C(c1ccc(Cl)cc1)=NCC2	i	2.0	i	i	i	-11.8	62.5*	-78.9*
OCCSc1nc(-c2ccccc2)nc2ccc(F)cc12	i	3.3	i	i	i	3.9	·	·
SMILES	TMEM16A inh	PKA-R2B act	CHT inh	CHT allo act	TMEM16A act	PKA-R1A activ	CHT activ conf	HEK293 MP dye
CC[n+]1ccc(C[n+]2ccccc2)c2ccccc21	i	-4.4	i	11.4*	i	-9.1	84.6*	-87.4*
COc1cccc(C(=O)Nc2cc([N+](=O)[O-])ccc2N2CCN(C)CC2)c1	i	1.7	i	9.69*	i	-5.7	48.8*	-82.3*
COC(=O)C1C2C=CC3(CN(Cc4cccs4)C(=O)C13)O2 (configuration not stated)	i	-14.4	i	i	i	-7.6	·	·
COC(=O)Nc1cc(C)nc2ccccc12	i	-9.0	i	6.83*	i	-7.1	35.5*	-44.9*
CCCCCN1C2=NCCN2c2ccccc21	i	-12.1	i	i	i	-0.1	34.1*	-31*
c1ccc(CN2CCN(CCN3CCn4c3nc3ccccc34)CC2)cc1	i	-0.3	i	i	i	-3.8	27.0*	i
Clc1cccc(C[n+]2cc(-c3ccccc3)n3c2CCC3)c1	i	-9.5	i	8.82*	i	1.8	66.5*	-43.3*
CCCn1cc(C(=O)OCC)c(=O)c2cc(F)c(F)cc21	i	·	i	i	i	·	·	·
CCN(C(=O)COc1cccc2cccnc12)C1CCS(=O)(=O)C1 (configuration not stated)	i	-11.4	i	i	i	5.2	52.2*	-38.2*
COc1cccc(/C=C2\SC(=O)N(CCC(=O)N3CCC(C(=O)O)CC3)C2=O)c1	i	-1.9	i	i	i	-3.8	·	·
N#CC(C#N)=C1c2cc(S(=O)(=O)NCCO)ccc2-c2ccc(S(=O)(=O)NCCO)cc21	i	-1.9	i	9.53*	i	-1.7	54.1*	-51.8*
CN(C)S(=O)(=O)c1cccc(NC(=O)c2ccc(N3CCOCC3)c([N+](=O)[O-])c2)c1	i	-4.3	i	i	i	-1.8	·	·
CC(/C=C1\N=C(SCc2ccccc2)SC1=O)=C\c1ccccc1	i	2.5	i	i	i	-7.3	·	·
